# According to PubChem BioAssay AID488890 (Southern Research Specialized Biocontainment Screening …, 2010):
# The campaign covered roughly 320,000 compounds. About 1,300 (0.41%) were called active. Not shown: some 3% with an inconclusive outcome. No rule for the calls is given here. A selection follows. Entries with a potency or affinity are not part of this list.
# Experiment: growth inhibition of non-replicating M. tuberculosis (AID 488890);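 also: plate controls were DMSO cells for no effect and high antibiotic wells for full effect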
# Conditions: Mycobacterium tuberculosis non-replicating, at 25 µM, stronger effect = higher value
row,SMILES,inhibition [%]
1,Cc1ccc(S(=O)(=O)N(C)C)cc1NC(=O)c1c(-c2c(F)cccc2Cl)noc1C,-9.18
2,CCOc1ccccc1C(=O)Nc1nccs1,5.93
3,O=C(Nc1nccs1)c1ccc(Cl)cc1[N+](=O)[O-],0.86
4,CCOc1cccc2cc(C(=O)Nc3cc(C)on3)c(=O)oc12,75.1
5,O=C(Nc1nccs1)c1cc(Cl)ccc1[N+](=O)[O-],12.9
6,Nc1nnc(-c2ccccc2F)s1,1
7,O=C(/C=C/c1ccc(Cl)cc1)Nc1ccccc1N1CCOCC1,-7.86
8,O=c1[nH]c(=O)n(Cc2ccco2)c(O)c1/C=N/N1CCCCC1,1.03
9,COCCN=C1NN=C(c2ccc(C)c([N+](=O)[O-])c2)CS1,-8.83
10,N/C(=N\OC(=O)CC1CCCCC1)c1cccnc1,73
11,N/C(=N\OC(=O)CCC1CCCC1)c1ccncc1,60.9
12,OCCN1CCN(c2nc(NCc3ccco3)c3ccccc3n2)CC1,9.79
13,Cc1ccc(OCCN2CCN(c3nc(NCc4ccco4)c4ccccc4n3)CC2)cc1,62.8
14,CCN(c1ccccc1)S(=O)(=O)c1ccc(NC(=O)c2nc(S(C)(=O)=O)ncc2Cl)cc1,37.2
15,CN(c1ccccc1)S(=O)(=O)c1ccc(NC(=O)c2nc(S(C)(=O)=O)ncc2Cl)cc1,56
16,CCC1CCCCN1S(=O)(=O)c1ccc(NC(=O)c2nc(S(C)(=O)=O)ncc2Cl)cc1 (stereo not given),66.2
17,Cc1ccc(CS(=O)(=O)c2ncc(Cl)c(C(=O)Nc3ccc(OC(F)F)cc3)n2)cc1,-1.41
18,CCS(=O)(=O)c1ncc(Cl)c(C(=O)Nc2ccc(S(=O)(=O)N3CCCC(C)C3)cc2)n1 (stereo not given),58.5
19,CCc1ccc(NC(=O)c2nc(S(=O)(=O)Cc3ccccc3)ncc2Cl)cc1,0.81
20,Cc1ccc(F)cc1NC(=O)N1CCCN(C(=O)OC(C)(C)C)CC1,-10.3
21,O=C(CSc1ncn[nH]1)Nc1c(F)cc(F)cc1Br,-11.1
22,Cc1ccc(NC(=O)CC(C)c2ccccc2)cc1S(=O)(=O)N1CCOCC1 (stereo not given),10.4

row,SMILES,inhibition [%]
1,O=C(O)CNC(=S)N(Cc1ccccc1)Cc1cccnc1,6.66
2,O=C(CSc1nncs1)Nc1nccs1,-27.1
3,COCCN1CCn2c(nc3cc(NC(=O)Cn4nc(C)c5ccccc5c4=O)ccc32)C1,-5.63
4,COc1ccc(OCCNc2cc(N3CCOCC3)ccc2[N+](=O)[O-])cc1,26.3
5,COc1ccc(OCCNc2cc(N3CCCCC3)ccc2[N+](=O)[O-])cc1,72.4
6,Cc1ccsc1C(=O)C1CCCN(Cc2sc(N(C)C)nc2Cl)C1 (stereo not given),-9.22
7,CC1CC(c2ccccc2)n2nc(NC(=O)c3ccco3)nc2N1 (stereo not given),3.85
8,CC1CCCC(NC(=O)CCCn2ncn3c(cc4occc43)c2=O)C1C (stereo not given),-13.3
9,CC1Cc2ccccc2N1C(=O)c1ccc(N2CCCCC2)c([N+](=O)[O-])c1 (stereo not given),20.8
10,Cc1ccc2sc3ccc(NC(=O)c4ccccc4Cl)cc3c(=O)c2c1,-1.36
11,Cc1ccc(C(=O)N[C@H](C(=O)NC2CCCCCCC2)C(C)C)cc1,-6.5
12,Cc1ccc(C(=O)N[C@H](C(=O)NC2CCCCC2)C(C)C)cc1,15.5
13,CN(C)c1cc[n+](CC(=O)N2c3ccccc3Sc3ccccc32)cc1,6.94
14,CC1(c2cc(C(F)(F)F)n3nc(C(=O)O)cc3n2)CC1,-1.85
15,Fc1ccc(Oc2cnc3ccccc3n2)cc1,75.1
16,CCC(=O)Nc1nc2ccccc2n1CCN(C)C,28.6
17,CCn1c(NCc2ccccc2Cl)nc2ccccc21,26.2
18,CCC(=O)Nc1nc2ccccc2n1CCN1CCOCC1,2.63
19,CCS(=O)(=O)c1nc2ccccc2n1Cc1ccccc1Cl,17.3
20,Cc1nc2ccccc2n1Cc1ccc(Cl)cc1,16.2
21,CCC(=O)Nc1nc2ccccc2n1CCN(CC)CC,12.6
22,Cc1ccc(CNC(=O)c2nnn(-c3cccc(C)c3)c2N)cc1,27.4

row,SMILES,inhibition [%]
1,O=c1c2ccccc2nnn1COc1ccc(F)cc1Cl,33
2,N#CC(C#N)=C1NC2(CCCCC2)Cc2ccccc21,-7.74
3,CN(CC(=O)Nc1cccc(F)c1)C(=O)c1ccc(C2SCCS2)cc1,16
4,COc1ccc(NC(=O)c2cnc(SCC(=O)NCCc3ccccc3)n(C)c2=O)cc1,-6.78
5,COc1ccccc1C(=O)N(CCC1CCCN1C)c1nc2ccccc2s1 (stereo not given),12.9
6,CCCCn1c(N)c(N(CCOC)C(=O)c2sc3cc(F)ccc3c2Cl)c(=O)[nH]c1=O,-5.03
7,NS(=O)(=O)c1ccc(NC(=O)COC(=O)COc2ccc3ccccc3c2)cc1,34.3
8,O=C(CSc1n[nH]c(=O)n1Cc1ccco1)Nc1ccccc1,-4.65
9,CCN1C(=O)C(CC(=O)Nc2ccc(Br)cc2)N(CCCc2ccccc2)C1=S (stereo not given),41.5
10,O=C(Nc1ccccc1)ON=C1CCCC1,69.3
11,Cc1ccc(NC(=O)O/N=C/c2ccc(F)cc2)cc1,4.77
12,O=C(COc1cc2oc(=O)c3c(c2cc1Cl)CCC3)Nc1cccnc1,5.55
13,COc1ccc(-c2cc(C(F)(F)F)nc(S(=O)(=O)CCC(=O)N3CCOCC3)n2)cc1,79
14,COc1ccc(-c2cc(C(F)(F)F)nc(N)n2)cc1,6.01
15,Cc1ccc(-c2cc(C(F)F)nc(N3CCC(C)CC3)n2)cc1,8.45
16,COc1ccccc1-c1cc(C(F)(F)F)nc(S(=O)(=O)CCCC(=O)O)n1,44.3
17,Cc1ccc(-c2cc(C(F)F)nc(N3CCOCC3)n2)cc1,17.6
18,Cc1cc(NC(=O)CCS(=O)(=O)c2nc(-c3ccccc3)cc(C(F)(F)F)n2)no1,41.1
19,CCOC(=O)CCSc1nc(-c2ccccc2)cc(C(F)(F)F)n1,8.6
20,CCOC(=O)CSc1nc(-c2ccccc2)cc(C(F)(F)F)n1,69.6
21,O=C1OC[C@H]2CCCN2C(=O)[C@@H](CC(=O)N(CCO)Cc2ccccc2)C/C=C\C[C@H]1Cc1ccc(F)cc1,47.4
22,O=C1NNC(c2ccccc2)=N/C1=C\c1ccccc1,-6.71

row,SMILES,inhibition [%]
1,CSc1ccccc1C(=O)NCCCOC(C)C,-17.5
2,O=C(O)/C=C/C(=O)NCCCc1ccccc1,18.7
3,CC1=C(C(=O)OCCOC(C)C)C(c2cc3c(cc2Br)OCO3)C2=C(CCCC2=O)N1 (stereo not given),12.9
4,COc1cc(CC(CC(=O)O)CC(C)OCc2ccccc2)cc(OC)c1 (stereo not given),24.2
5,CC(OC(=O)c1ccc2c(=O)n3c(nc2c1)CCC3)C(N)=O (stereo not given),-8.53
6,O=C(COc1ccccc1Cl)NNC(=O)c1ccc2c(=O)n3c(nc2c1)CCC3,-23
7,CN(Cc1cccc(F)c1)C(=O)c1ccc2c(=O)n3c(nc2c1)CCC3,-4.16
8,O=C(c1ccc2c(=O)n3c(nc2c1)CCCCC3)N1CCN(c2ccc([N+](=O)[O-])cc2)CC1,25.7
9,COc1ccc(COC(=O)c2ccc3c(=O)n4c(nc3c2)CCC4)cc1F,-0.76
10,COc1ccc(CN(C)C(=O)c2ccc3c(=O)n4c(nc3c2)CCC4)cc1,-3.83
11,O=C(NNC(=O)c1ccccc1Cl)c1ccc2c(=O)n3c(nc2c1)CCC3,1.89
12,O=C(Nc1ccc2nc3n(c(=O)c2c1)CCCC3)c1cccc([N+](=O)[O-])c1,-20.7
13,CC1CCCCN1S(=O)(=O)c1ccc(S(=O)(=O)N2CCCC2)cc1 (stereo not given),4.73
14,CCOc1ccc(CCNS(=O)(=O)c2cc3c(cc2C)NC(=O)CO3)cc1OCC,16.2
15,O=C(Cc1cccc2ccccc12)Nc1ccccc1Br,12.5
16,CC(=O)Nc1nnc(SCC(=O)NCc2ccc3c(c2)OCO3)s1,-14.9
17,Cc1ccc(C(=O)NCc2ccc3c(c2)OCO3)cc1Cl,45.9
18,Cc1ccc(CS(=O)(=O)CCC(=O)N2CCC3(CC2)OCCO3)cc1,-11.2
19,Cc1ccc(S(=O)(=O)Nc2ccccc2F)cc1C(=O)NCCCN1CCCC1=O,-4.79
20,CCOC(=O)c1c(S(=O)(=O)Nc2ccc(C)c(F)c2)c(C)n(C)c1C,-0.18
21,CC1(C)CC(=O)C(C2=NC3(CCCCCC3)Cc3ccccc32)=C(O)C1,-2.29
22,CS(=O)(=O)N1CCC(C(=O)Nc2cc(Cl)ccc2Cl)CC1,-6.65

row,SMILES,inhibition [%]
1,CC(C)c1cc(C(=O)N2CCN(C(c3ccccc3)c3ccccc3)CC2)no1,21.3
2,NC(=O)[C@@H]1CC2(CC(c3cccc(NC(=O)CC(c4ccccc4)c4ccccc4)c3)=NO2)CN1C(=O)[C@@H]1CCC(=O)N1 (stereo not given in full),14.1
3,CCc1nnc(NC(=O)C2Cc3ccccc3CN2S(=O)(=O)CC)s1 (stereo not given),5.84
4,CC(OC(=O)c1ccc2c(=O)n3c(nc2c1)CCCCC3)C(=O)Nc1ncc(Cl)cc1Cl (stereo not given),29.8
5,CC(OC(=O)c1ccc2c(=O)n3c(nc2c1)CCCCC3)C(=O)Nc1ccc(F)cc1Cl (stereo not given),2.57
6,CCOc1ccc(NC(=O)c2ccc3c(=O)n4c(nc3c2)CCCCC4)cc1,20.7
7,O=C(NNC(=O)c1ccc2c(=O)n3c(nc2c1)CCC3)c1ccc(F)cc1,-18.9
8,CCOc1ccc(CCNC(=O)c2ccc3c(=O)n4c(nc3c2)CCCCC4)cc1,51
9,O=C(Nc1ccc(F)cc1)c1ccc2c(=O)n3c(nc2c1)CCCCC3,21.9
10,CNS(=O)(=O)c1cccc(C(=O)OCC(=O)N2c3ccccc3CC2C)c1 (stereo not given),-1.88
11,Fc1ccc(-c2n[nH]c(=S)c3ccccc23)cc1,15.8
12,CCOc1ccc(NC(=O)Nc2ccc3c(c2)CCC3)cc1,-9.82
13,Cc1cc(F)ccc1Oc1cc(NN2CCCCC2)c([N+](=O)[O-])cc1[N+](=O)[O-],8.26
14,CC(Oc1ccc(S(=O)(=O)N2CCCC2)cc1[N+](=O)[O-])C(=O)NC1(C#N)CCCCC1 (stereo not given),9.55
15,COc1cccc(CNC(=O)C2CCN(c3cnccn3)CC2)c1,-3.9
16,O=C1NC(=O)N(CCc2ccc(F)cc2)C(=O)/C1=C/c1cccs1,2.97
17,O=C1NC(=O)N(CCc2ccc(F)cc2)C(=O)/C1=C/c1ccco1,22.4
18,O=C(c1ccccc1NS(=O)(=O)c1cccs1)N1CCOCC1,6.22
19,CCCn1nnc(NC(=O)COc2ccccc2Cl)n1,67.3
20,Cc1cccc(OCC(=O)Nc2nonc2NC(=O)COc2cccc(C)c2)c1,48
21,Cc1cc(OCC(=O)Nc2ncn[nH]2)ccc1Cl,30.6
22,CCCCn1nnc(NC(=O)COc2cc(C)ccc2C(C)C)n1,64
